# Laboratory results taken from the supplement of paper PMC6555819.
# Key:
# Test in all cases: PBM binding z-score (relative to random genomic background probes); higher = stronger binding; sequences stand for … in GC…GCGATTGACAGCGTAGAATGAAGG
# [1] = tested on: FXR:RXRa (NR concentration 270 nM, RXRa partner concentration 90 nM)
# Method in brief: (§1)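 Each nuclear receptor dimer, without ligand, was incubated for 1 h on custom Agilent 4×180K protein-binding microarrays. Binding was detected with antibodies against each partner (one per run), and scanned fluorescence was regression-normalized. The binding z-scores are referenced to random human genomic background probes.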
# [2] = tested on: LXRa:RXRa (NR concentration 270 nM, RXRa partner concentration 90 nM)
# Method in brief: as §1
# [3] = tested on: LXRa homodimer (NR concentration 270 nM)
# Method in brief: as §1
# [4] = tested on: LXRb:RXRa (NR concentration 270 nM, RXRa partner concentration 90 nM)
# Method in brief: as §1
# [5] = tested on: LXRb homodimer (NR concentration 270 nM)
# Method in brief: as §1
# [6] = tested on: PPARa:RXRa (NR concentration 270 nM, RXRa partner concentration 90 nM)
# Method in brief: as §1
# [7] = tested on: PPARg:RXRa (NR concentration 180 nM, RXRa partner concentration 90 nM)
# Method in brief: as §1
# [8] = tested on: PPARg:RXRa 270nM:90nM, anti-RXR (NR concentration 270 nM, RXRa partner concentration 90 nM)
# Method in brief: as §1
# [9] = tested on: PPARg:RXRa 30nM:10nM, anti-RXR (NR concentration 30 nM, RXRa partner concentration 10 nM)
# Method in brief: as §1
# [10] = tested on: PPARg:RXRa 90nM:30nM, anti-RXR (NR concentration 90 nM, RXRa partner concentration 30 nM)
# Method in brief: as §1
# [11] = tested on: PPARg:RXRa DBDmut IVT, anti-RXR (DBD mutation: RXRa K156A/R161A, NR concentration 270 nM, RXRa partner concentration 90 nM)
# Method in brief: as §1
# [12] = tested on: PPARg:RXRa IVT, anti-PPARg (NR concentration 270 nM, RXRa partner concentration 90 nM)
# Method in brief: as §1
# [13] = tested on: PPARg DBDmut:RXRa IVT, anti-PPARg (DBD mutation: PPARg1 K132A/R137A, NR concentration 270 nM, RXRa partner concentration 90 nM)
# Method in brief: as §1
# [14] = tested on: PPARg DBDmut IVT, anti-PPARg (DBD mutation: PPARg1 K132A/R137A, NR concentration 270 nM)
# Method in brief: as §1
# [15] = tested on: PPARg homodimer (NR concentration 180 nM)
# Method in brief: as §1
# [16] = tested on: PXR:RXRa (NR concentration 270 nM, RXRa partner concentration 90 nM)
# Method in brief: as §1
# [17] = tested on: PXR homodimer (NR concentration 270 nM)
# Method in brief: as §1
# [18] = tested on: RARa:RXR (NR concentration 270 nM, RXRa partner concentration 90 nM)
# Method in brief: as §1
# [19] = tested on: RARa homodimer (NR concentration 270 nM)
# Method in brief: as §1
# [20] = tested on: RARb:RXRa (NR concentration 270 nM, RXRa partner concentration 90 nM)
# Method in brief: as §1
Sequence,PBM binding z-score [1],PBM binding z-score [2],PBM binding z-score [3],PBM binding z-score [4],PBM binding z-score [5],PBM binding z-score [6],PBM binding z-score [7],PBM binding z-score [8],PBM binding z-score [9],PBM binding z-score [10],PBM binding z-score [11],PBM binding z-score [12],PBM binding z-score [13],PBM binding z-score [14],PBM binding z-score [15],PBM binding z-score [16],PBM binding z-score [17],PBM binding z-score [18],PBM binding z-score [19],PBM binding z-score [20]
ATCTCTAGGTAACCAAGTTCACTGAATGCCGAAC,0.969,1.87,2,1.58,1.09,2.25,1.1,1.54,0.634,1.2,3.89,3.32,0.487,1.47,1.17,3.1,3.34,1.64,0.615,1.9
CCGGCTGGGGCAGAAAGGTTACCATACCATCCGG,0.0889,0.439,-0.422,0.64,-1.29,1.61,0.79,1.64,-0.158,1.06,-0.851,-0.138,-1.63,-1.34,0.44,0.704,-0.199,1.52,-0.576,1.85
CGAACGAGGTCAAGGACAGTGAATCTCCGCACGC,7.55,5.54,0.753,4.4,0.542,5.95,7.29,6.61,3.39,5.65,5.22,5.6,0.997,-0.199,2.14,4.9,0.979,5.15,0.619,5.24
TCGAGTAGGTTAGGGCCATTCAGAATGGCGTCGA,0.218,-0.0329,-0.658,-0.207,-1.05,0.58,0.0561,0.722,0.497,0.65,1.63,0.942,-0.334,0.0284,-0.315,0.054,-0.626,-0.18,-0.395,0.699
CTAACTAGGTCATCCAGGACAGTGAATACATTGA,4.13,3.08,1.1,2.34,0.444,5.16,8.66,7.07,4.48,7.08,8.55,8.68,3.4,1.83,2.45,2.07,1.37,2.83,0.768,3.88
TCATATAGGTAAACACGTGAAAGTCCGTAAGTTA,0.505,0.566,0.235,0.56,0.236,1.33,1.16,2.12,3.63,2.89,4.07,2.96,0.9,1.04,0.24,0.722,0.241,0.769,1.1,0.364
TCATATAGGTAATACAGGTCAAAGTCGGCATCTA,3.34,5.45,7.33,4.42,1.69,4.33,3.55,4.08,4.34,4.27,4.69,4.55,2.09,2.09,2.8,3.34,1.5,3.94,2.09,2.49
CCTTACGGGTCACGAGGTTATAGCTCGACGAGCG,6.98,4.79,0.064,3.92,0.048,6.3,7.52,6.72,3.42,5.91,3.64,5.56,3.54,1.04,3.72,4.94,-0.0531,6.5,1.15,4.36
CCGACTGGGGCAGACAGGTTACCATACCATCCGG,-0.305,-0.476,-0.144,-0.341,-0.833,0.114,0.832,0.0365,-0.675,-0.262,1.38,1.47,0.134,-1.89,-0.172,-0.453,-0.382,-0.441,-0.217,0.69
TAGCCTAGGTCATTCAGGGGCCATTATAGAAAGC,4.21,4.32,1.34,3.81,1.44,3.96,2.32,2.45,0.349,1.57,1.86,3.06,0.753,0.98,2.02,3.3,0.128,3.79,0.894,3.98
ACTAGCAGGCCAAGTTTGGCTCACTCAAACAAAG,-0.477,-0.516,-0.635,-0.722,-0.853,-0.363,-0.294,-0.625,-0.674,-0.715,0.281,0.0532,-0.751,-1.04,-0.78,-0.576,-0.582,-0.454,-0.674,0.218
CGTCCAAGGTCATAGGAGGTGAGTGAAGACAGAT,7.28,5.61,1.23,4.25,0.462,5.79,4.94,5.08,1.98,3.99,2.78,4.36,0.426,0.754,2.6,4.84,1.4,4.65,0.644,5.24
AATCCAGGGTCACTAGGCCAGAGTAGGTACGAAT,5.69,4.8,0.376,3.92,0.621,5.78,7.8,6.61,3.93,5.73,3.69,5.76,1.17,1.11,2.8,3.49,0.164,4.74,0.405,4.36
ATCTCTAGGTAAAACTTCAGTGAATCCCGAGGAT,0.0366,0.047,-0.183,-0.182,0.628,0.249,0.323,0.56,0.176,0.539,1.85,1.8,1.22,0.94,-0.0625,-0.0735,0.231,-0.12,0.676,0.128
ACTGTTAGTTGAGACGAGGGCAACCGATAGGTTG,0.919,0.0939,-0.0594,0.0493,0.747,0.275,0.412,-0.13,-0.0644,0.0713,-0.176,0.773,0.909,0.848,0.542,1.2,0.0894,0.667,0.756,1.21
TTACCAAGGTGAAAGGTCTTTGATGCACGCCTTG,1.27,1.01,-0.494,1.07,-0.549,3.54,5.56,6.21,4.99,6.07,2.19,4.37,0.282,0.356,1.16,1.19,-0.419,1.96,0.0646,1.96
